Most compounds without a hit are left out; they make up all but 2.2% or so of the library.
LDHA inh = LDHA (human) enzyme inhibition | P00338 | 0.15% of 480,000 active | purified LDHA, NADH/diaphorase-resazurin fluorescence; active compounds read low | activity change, % (values are at about 110 or 230 µM); in the data active = activity change below about -30%; inconclusive = mostly about -25% to -30%;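 also: plate controls were DMSO wells for no effect and wells without enzyme for full effect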
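LDH5 2 nM; NADH 0.06 mM, pyruvate 0.2 mM; 200 mM Tris pH 7.4, EDTA, Tween-20; 5 min RT. Detection: diaphorase 0.133 mg/mL + resazurin 37 µM, fluorescence ex540/em590 at 0 and 20 min; normalized to enzyme-free and DMSO wells.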
ATXN2 expr inh = reduces ATXN2 reporter expression in HEK-293 cells; HEK-293 ATXN2-luciferase reporter, luminescence, 24 h; Potency, µM (top dose mostly 57 µM), for the others: at the highest dose activity change, negative = inhibition, actives largely listed as inhibitors; 0.72% of 360,000 active; also: potency is read from the fitted curve at half-maximal effect; % is scaled to controls: 0 for no effect and ±100 for the full control effect; nearly all actives have a fitted effect of over 55% in size
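qHTS (up to 57 uM final) was run with 24 h compound exposure of reporter cells at 37 °C. Each well was multiplexed: SteadyGlo luminescence measured ATXN2-luciferase expression after a fluorogenic Gly-Phe-AFC viability readout (25 uM final).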
ATXN viability = cell viability loss in ATXN counter-screen; 0.49% of 400,000 active; Potency, µM (doses to about 56.7 µM), actives largely listed as cytotoxic; S2 cells (HEK-293 line with an ATXN2-luciferase reporter) viability, CellTiter-Fluor protease fluorescence, 24 h; also: potency is read from the fitted curve at half-maximal effect; nearly all actives have a fitted effect of over 40% in size
TGFb SMAD3 inh = blocks TGF-b signaling; HepG2 CAGA-GFP TGF-b/SMAD3 reporter, GFP fluorescence, 18 h; TGF-beta stimulated, 500 pg/mL final; Potency, µM (titrated, usually from 46.1 µM), without a hit: at the highest dose activity, negative = inhibition, most hits filed as inhibitors; 1.2% of 410,000 active; also: potency is read from the fitted curve at half-maximal effect; % is scaled to controls: 0 for no effect and ±100 for the full control effect; nearly all actives have a fitted effect of over 65% in size
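Inhibition was scored as loss of TGF-beta-induced (500 pg/mL final, 18 hours, 37 degrees C) GFP in HEPG2 cells carrying a CAGA-GFP reporter, in DMEM with 1% FBS. Well GFP was summed per cell; Activity was normalised to unstimulated and stimulated DMSO wells, then concentration-response fitting.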
mIDH1 inhibitor = inhibitors of human mutant IDH1 R132H; O75874; IDH1-R132H enzyme, NADPH consumption, diaphorase/resazurin fluorescence; Potency, µM (titrated, usually from 76.6 µM), inactives show top-dose activity change, negative = inhibition, usual class: inhibitors; 0.093% of 390,000 active; AID 602179; also: potency is read from the fitted curve at half-maximal effect; % is scaled to controls: 0 for no effect and ±100 for the full control effect; nearly all actives have a fitted effect of over 65% in size
Target sequence (O75874 whole entry R132H, stated change not applied): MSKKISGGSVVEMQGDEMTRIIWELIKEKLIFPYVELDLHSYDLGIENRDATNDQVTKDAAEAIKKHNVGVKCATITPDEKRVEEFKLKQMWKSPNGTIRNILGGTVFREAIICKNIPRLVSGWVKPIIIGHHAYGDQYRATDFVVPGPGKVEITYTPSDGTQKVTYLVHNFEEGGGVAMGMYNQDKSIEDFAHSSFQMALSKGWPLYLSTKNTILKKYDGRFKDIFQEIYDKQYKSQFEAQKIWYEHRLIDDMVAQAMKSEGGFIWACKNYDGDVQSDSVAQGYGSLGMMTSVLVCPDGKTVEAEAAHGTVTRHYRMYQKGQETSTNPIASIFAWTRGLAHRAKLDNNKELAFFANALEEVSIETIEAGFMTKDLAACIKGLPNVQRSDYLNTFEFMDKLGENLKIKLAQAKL
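IDH1-R132H (0.5 ug/mL) preincubated 30 min with compound, then NADPH (0.016 mM) and alpha-KG (2 mM) added; 80 min at RT, pH 7.5. Remaining NADPH coupled via diaphorase/resazurin to fluorescence (540/590 nm); concentration-response curves normalized to no-enzyme control.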
HepG2 tox = counter-screen for TGF-b inhibitors: cytotoxicity in HepG2 cells | AID 588856 | 0.76% of 410,000 active | HepG2 CAGA-GFP viability, ATP luminescence, 18 h | Potency, µM (doses to about 46.1 µM), for inactives: at the top dose activity change, negative = cytotoxicity, usual class: cytotoxic; also: potency is read from the fitted curve at half-maximal effect
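CellTiter-Glo luminescence gave cytotoxicity after 18 hours at 37 degrees C. The cells were HepG2 CAGA-GFP in 1% FBS DMEM, stimulated with 500 pg/mL TGF-beta after compound addition. %Activity was normalised to no-cell wells (complete cell-killing) and DMSO (no toxicity), and curves were fitted and classified.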
Starred values were filed as active, the others as inactive; i = inactive; ? = inconclusive; / = not tested or not shown; ! = not active in a repeat; [ ] = dose if it differs, or a comment. Unless noted, calls follow the shape of the dose curve; as a rule, active = well fitted curve in the direction sought with a large enough effect; inconclusive = small, poorly fitted or top-dose-only effect, or another doubt; inactive = no such curve, though single readings can be large; an effect the other way counts as inactive or inconclusive.

SMILES	LDHA inh	ATXN2 expr inh	ATXN viability	TGFb SMAD3 inh	mIDH1 inhibitor	HepG2 tox
CC(C)C[C@H](NC(=O)c1[nH]cnc1C(=O)Nc1ccc(CNC(=O)OC(C)(C)C)cc1)C(=O)OCc1ccccc1	0	28µM*	?	?	4%	-42%
Cc1ccc(S(=O)(=O)Nc2ccc(Nc3nccn4c(-c5ccccc5Oc5ccccc5)cnc34)cc2)cc1	-10	11%	i	3%	/	-38%
COc1ccc(/C=N/NC(=O)c2ccc(OC)c(OC)c2)cc1COc1c(F)c(F)c(F)c(F)c1F	-1	-2%	i	0%	-5%	-27%
Oc1ccc(N=Nc2nc(-c3ccccc3)c(-c3ccccc3)[nH]2)cc1	-3	10%	11µM*	-30%	4%	-28%
CN1C(=O)/C(=C/c2cc(N=Nc3ccccc3)ccc2O)SC1=S	12	?	28µM*	?	1%	-10%
CCCCCn1c(NC(=O)c2ccco2)c(S(=O)(=O)c2ccc(C)cc2)c2nc3ccccc3nc21	10	-19%	i	?	1%	-48%
CN1CCN(c2nc3ccccc3nc2C(C#N)S(=O)(=O)c2ccccc2)CC1 (centres undefined)	0	/	i	7.9µM*	-7%	-42%
CCc1ccc2nc3nc(C)cc(C)c3c(N)c2c1	3	?	/	13µM*	10%	-42%
CCCCC#Cc1ccc(C(=O)NNC(=O)Nc2ccccc2)o1	-39*	-4%	i	0%	2%	-22%
CCCN1C(=O)c2ccc(C(=O)NCc3ccco3)cc2C1=O	5	8%	i	-1%	2%	-18%
Cc1cc2nc(/C(C#N)=C\c3c[nH]c4ccc(Br)cc34)[nH]c2cc1C	18	/	/	/	/	/
O=S(=O)(NCCc1csc(-c2ccc(F)cc2)n1)c1ccc(F)cc1F	1	?	i	?	-16%	-28%
COc1ccc(NC(=O)CN2CCN(S(=O)(=O)c3ccc(C(C)C)cc3)CC2)cc1OC	-3	2%	i	59%	-1%	1%
Cc1c(CN(C)C(=O)c2sc3cc(Cl)ccc3c2Cl)cnn1C	-2	-24%	i	-7%	7%	-20%
O=C(CCOc1ccccc1)N(Cc1cccnc1)c1nc2c(F)cccc2s1	-2	/	/	16µM*	2%	-99%
COc1ccc(CNCCC(c2ccc(OC)cc2)c2ccccc2OC)cc1 (centres undefined)	-2	-37%	?	?	0%	11µM*
CCCC(=O)N(c1ccc2oc(=O)sc2c1)S(=O)(=O)c1ccccc1	-2	-21%	i	-21%	-2%	-29%
O=C(Nc1ccc(S(=O)(=O)N2CCN(c3ccccc3)CC2)cc1)c1cccs1	-7	4%	i	-1%	-1%	-10%
CC(=O)c1cccc(OCc2coc(-c3cccc(Cl)c3)n2)c1	2	/	/	/	/	/
Cc1ccc(OCCN2CCN(C(=O)CCC(=O)Nc3nnc(CC(C)C)s3)CC2)cc1	-1	-17%	i	11µM*	4%	-80%
CN(Cc1ccccc1)C(=O)c1nc[nH]c1C(=O)N1CCN(c2ccccc2)CC1	-10	15%	i	2%	-5%	0%
Oc1ccc(CNc2ccccc2)c2cccnc12	18	-35%	i	?	4%	-52%
CCOc1ccc(CN(C)C(=O)c2ccc3ccccc3n2)cc1	-2	1%	?	-20%	7%	-9%
COc1nc(N)nc(NC(=O)c2cccs2)c1N=O	49	2%	?	?	8%	13µM*
CCOc1cc(/C=N\NC(=O)c2ccc(NC(=O)CC)cc2)ccc1OC(=O)c1ccccc1	-7	20µM*	?	0%	0%	-2%
COCc1ccccc1CNC(=O)c1ccc(C)s1	1	/	/	/	/	/
CCCCCCC(=O)N(O)C1CC(=O)N(c2ccc(Br)cc2)C1=O (centres undefined)	0	-21%	i	?	6%	-21%

Source: PubChem BioAssay
